SMILES strings stand for the structures. Where “and” joins values, the source holds several entries; their conditions need not be identical. Equal entries are not always repeated. Records with an inconclusive call do not appear. Calls of active or inactive are those of the source. Unless noted, calls follow the shape of the dose curve; as a rule, active = well fitted curve in the direction sought with a large enough effect; inconclusive = small, poorly fitted or top-dose-only effect, or another doubt; inactive = no such curve, though single readings can be large; an effect the other way counts as inactive or inconclusive.

The values that follow come from PubChem BioAssay (NCATS).

The target in assay [1] is Calcium and integrin-binding protein 1 (Homo sapiens) (UniProt Q99828). Kind of assay: Primary qHTS for Identification of Calcium Integrin Binding Protein 1 (CIB1) Competitor (AID 1508620). Also: top concentration of the series differs between compounds. The gist of the method: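 Fluorescence polarization competition: GST-tagged CIB1 (1 uM final) preincubated with compound 15 min at room temperature, then FITC-labelled alphaIIb peptide (100 nM final) added. After 15 min at room temperature, polarization read at Ex 480/Em 540.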

The target of assay [2] is Cytochrome P450 2D6 (Homo sapiens) (UniProt P10635). Put plainly: Cytochrome P450 family 2 subfamily D member 6 (CYP2D6) small molecule antagonists: luciferase biochemical (cell-free) qHTS assay (AID 1645840; active = well fitted curve in the direction sought with a large enough effect in the repeat runs; an effect the other way counts as inactive or inconclusive; also: nearly all actives have a fitted effect of over 55% in size; also: potency is read from the fitted curve at half-maximal effect; as to activity change, negative = inhibition: series mostly up to about 57 µM). Put shortly: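 P450-Glo CYP2D6 system: proluciferin substrate converted by enzyme to luciferin, read by luminescence proportional to activity. Enzyme-substrate mix with compound 10 min at room temperature, then NADPH regeneration 1 h before detection reagent.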

Assay [3] concerns the target Cytochrome P450 2C9 (Homo sapiens) (UniProt P11712). Kind of assay: Cytochrome P450 family 2 subfamily C member 9 (CYP2C9) small molecule antagonists: luciferase biochemical (cell-free) qHTS assay (AID 1645842; active = well fitted curve in the direction sought with a large enough effect in the repeat runs; an effect the other way counts as inactive or inconclusive; also: nearly all actives have a fitted effect of over 55% in size; also: potency is read from the fitted curve at half-maximal effect; as to activity change, negative = inhibition: series mostly up to about 57 µM). The gist of the method: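 P450-Glo CYP2C9 system: proluciferin substrate with enzyme in mix containing 0.4% BSA, 10 min at room temperature, then NADPH regeneration solution added and incubated 1 h at 37C. Detection reagent stopped reaction; luminescence read after 20 min as RLU.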

The nature of assay [4]: Primary qHTS for inhibitors of nuclear receptor binding SET domain protein 2 (NSD2) in an isogenic RCH-ACV NSD2 p.E1099K mutant (9B) (AID 1645876). Also: nearly all actives have a fitted effect of over 70% in size. Also: potency is read from the fitted curve at half-maximal effect.
Assay [5] in a line: Primary qHTS for inhibitors of nuclear receptor binding SET domain protein 2 (NSD2) in an RCH-ACV wild type WT cells (2C) (AID 1645877). Also: nearly all actives have a fitted effect of over 70% in size. Also: potency is read from the fitted curve at half-maximal effect.
% is scaled to controls: 0 for no effect and ±100 for the full control effect.

Calcium and integrin-binding protein 1 (Homo sapiens), sequence (Q99828 whole entry, looked up): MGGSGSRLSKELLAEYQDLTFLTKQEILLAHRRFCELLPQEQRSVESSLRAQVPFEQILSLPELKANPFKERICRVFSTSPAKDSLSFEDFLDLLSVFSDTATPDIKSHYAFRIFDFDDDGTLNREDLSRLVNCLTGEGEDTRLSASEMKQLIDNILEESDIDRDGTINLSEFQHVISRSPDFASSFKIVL
Cytochrome P450 2D6 (Homo sapiens), sequence (P10635 whole entry, looked up): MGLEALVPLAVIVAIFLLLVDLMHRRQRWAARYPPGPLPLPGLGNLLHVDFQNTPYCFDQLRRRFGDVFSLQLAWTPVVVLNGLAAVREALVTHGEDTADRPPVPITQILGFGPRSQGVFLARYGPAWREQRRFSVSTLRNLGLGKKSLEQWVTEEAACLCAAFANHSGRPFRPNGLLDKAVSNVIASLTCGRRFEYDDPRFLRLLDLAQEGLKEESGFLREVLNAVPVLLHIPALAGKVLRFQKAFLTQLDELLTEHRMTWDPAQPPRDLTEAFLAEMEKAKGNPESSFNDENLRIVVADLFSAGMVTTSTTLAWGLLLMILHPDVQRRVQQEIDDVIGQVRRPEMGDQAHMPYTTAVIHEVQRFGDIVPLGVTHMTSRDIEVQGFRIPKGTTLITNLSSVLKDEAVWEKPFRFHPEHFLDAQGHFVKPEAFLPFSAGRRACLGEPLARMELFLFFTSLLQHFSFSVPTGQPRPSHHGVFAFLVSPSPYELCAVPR
Cytochrome P450 2C9 (Homo sapiens), sequence (P11712 whole entry, looked up): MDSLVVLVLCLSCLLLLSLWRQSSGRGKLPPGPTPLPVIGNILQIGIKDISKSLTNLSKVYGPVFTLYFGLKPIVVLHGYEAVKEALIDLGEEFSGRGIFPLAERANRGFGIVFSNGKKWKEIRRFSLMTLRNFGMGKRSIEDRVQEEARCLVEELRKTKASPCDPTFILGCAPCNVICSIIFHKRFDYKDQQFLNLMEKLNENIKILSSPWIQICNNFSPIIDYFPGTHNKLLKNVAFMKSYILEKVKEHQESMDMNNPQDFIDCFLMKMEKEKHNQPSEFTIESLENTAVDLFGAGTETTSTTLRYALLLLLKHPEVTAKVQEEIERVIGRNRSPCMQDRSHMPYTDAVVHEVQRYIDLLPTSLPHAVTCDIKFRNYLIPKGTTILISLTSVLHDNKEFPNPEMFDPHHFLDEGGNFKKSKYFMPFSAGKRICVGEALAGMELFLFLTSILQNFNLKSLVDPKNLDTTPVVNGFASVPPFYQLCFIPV

Take `Oc1ccc(-c2cnc3ccc(NCc4ccco4)nn23)cc1`: the Potency result in assay [1] is “inactive”. Moreover, the Potency was 1.69 µM (active) in assay [2], 0.756 µM (active) in assay [3], 1.83 µM (active) in assay [4] and 1.83 µM (active) in assay [5].

Consider `Cc1ccc(C2(C(=O)N3CCC(n4nc(-c5ccccc5)oc4=O)CC3)CC2)cc1`, for which the Potency entry in assay [1], in assay [4] and in assay [5] was “inactive” each time. Also, the results for the Potency in assay [2] and in assay [3] were 13.5 µM (active) and 0.756 µM (active), respectively.

For the compound `Cc1c(NC(=O)OCC2COCCN2)cn2ncnc(Nc3ccc4c(cnn4Cc4cccc(F)c4)c3)c12` (stereo not given), the Potency entry in assay [1] is “inactive”. Further, the Potency in assay [2] was 21.3 µM (active); in assay [3], 19 µM (active); in assay [4] it was 14.5 µM (active) and 18.6 µM (active); in assay [5], 16.3 µM (active) and 16.6 µM (active).

On to `COc1ccc(NC(=O)c2ccc(C(=N)N(C)C)cc2)c(C(=O)Nc2ccc(Cl)cn2)c1`, for which the Potency result in assay [1], in assay [2], in assay [4] and in assay [5] was “inactive” each time. Further, in assay [3], the Potency was 3.79 µM (active).

As to `O=C1C(Cc2ccc(O)cc2)N2C(=O)CCN(C(=O)NCc3ccccc3)C2CN1Cc1cccc2ccccc12` (stereo not given), in assay [1], the Potency entry is “inactive”. Besides, the Potency is 1.07 µM (active) in assay [2], 10.7 µM (active) in assay [3], 3.65 µM (active) in assay [4] and 5.15 µM (active) in assay [5].

Turning to `CCOC(=O)c1cnn(-c2ccccc2)c1NC(=O)c1cc2nc(-c3ccco3)cc(C(F)(F)Cl)n2n1`, the Potency entry in assay [1], in assay [2], in assay [4] and in assay [5] was “inactive” throughout. The Potency in assay [3] was 3.38 µM (active).

With `CC(=O)NCc1cccc(OC[C@@H](O)CNCCc2ccc(NS(=O)(=O)c3ccccc3)cc2)c1`, the Potency result in assay [1], in assay [4] and in assay [5] was “inactive” throughout. For the same compound, the Potency is 0.849 µM (active) in assay [2] and 0.674 µM (active) in assay [3].

On to `COCCCNC(=O)c1ccc(Cn2c(=O)c3ccccc3n(Cc3ccc(C(C)C)cc3)c2=O)cc1`, for which the Potency result in assay [1], in assay [2], in assay [4] and in assay [5] was “inactive” in each case. In addition, in assay [3], the Potency is 1.51 µM (active).

As to `CCOc1nc(NC(=O)Cc2cc(OC)ccc2OC)cc(N)c1C#N`, the Potency entry in assay [1], in assay [2], in assay [4] and in assay [5] was “inactive” each time. For the same compound, in assay [3], the Potency was 0.301 µM (active).

`COC1CCN(c2cccc(-c3cc(NC(C)=O)nc(-n4nc(C)cc4C)n3)n2)CC1`: the Potency result in assay [1] was “inactive”. Also, the Potency in assay [2] is 6.01 µM (active); in assay [3] it was 10.7 µM (active); in assay [4], 20.5 µM (active); in assay [5] it was 16.3 µM (active).

For `Cc1csc(N(C(=O)CSc2ccc(-c3ccccc3)nn2)C2CC2)n1`, the Potency entry in assay [1], in assay [2], in assay [4] and in assay [5] was “inactive” throughout. Also, in assay [3], the Potency was 10.7 µM (active).

On to `FC(F)(F)c1ccccc1-c1cc(C(F)(F)F)c2nc(C3=NOC4(CCCCC4)C3)[nH]c2c1`, for which the Potency result in assay [1], in assay [2] and in assay [3] was “inactive” in each case. Also, the figures for the Potency in assay [4] and in assay [5] were 18.3 µM (active) and 14.5 µM (active), respectively.

For the compound `C[C@@H](Nc1ncnc2[nH]c(-c3ccc(O)cc3)cc12)c1ccccc1`, the Potency entry in assay [1] is “inactive”. Also, the Potency is 1.34 µM (active) in assay [2]; 1.2 µM (active) in assay [3]; 5.78 µM (active) and 11.8 µM (active) in assay [4]; 5.78 µM (active) and 10.5 µM (active) in assay [5].

Consider `COCC(=O)NC/C=C/c1ccc2ncnc(Nc3ccc(Oc4ccc(C)nc4)c(C)c3)c2c1`, for which the Potency entry in assay [1] was “inactive”. Moreover, the Potency was 10.7 µM (active) in assay [2], 8.49 µM (active) in assay [3], 20.5 µM (active) in assay [4] and 16.3 µM (active) in assay [5].

For the compound `O=C(Nc1ccc(C(O)(C(F)(F)F)C(F)(F)F)cc1)c1ccc(C(F)(F)F)cc1`, the Potency entry in assay [1] is “inactive”. Further, the Potency was 19 µM (active) in assay [2], 10.7 µM (active) in assay [3], 5.78 µM (active) in assay [4] and 5.78 µM (active) in assay [5].

Turning to `COc1ccc(-c2cnc3c(-c4cccc5ncccc45)cnn3c2)cc1`, the Potency entry in assay [1], in assay [2], in assay [4] and in assay [5] was “inactive” throughout. Besides, the Potency in assay [3] is 12 µM (active).

In the case of `Cc1ccc(F)cc1S(=O)(=O)N[C@@H]1CCN(Cc2ccc(OC(C)C)cc2)C1`, the Potency entry in assay [1] was “inactive”. The Potency in assay [2] is 0.0169 µM (active); in assay [3], 6.01 µM (active); in assay [4], 16.3 µM (active); in assay [5] it was 18.3 µM (active).

As for `OC(c1ccc(-c2ccc(CN3CCN(Cc4ccncc4)CC3)cc2)c(F)c1)(C(F)(F)F)C(F)(F)F`, the Potency entry in assay [1], in assay [4] and in assay [5] was “inactive” throughout. The values for the Potency in assay [2] and in assay [3] were 3.38 µM (active) and 1.34 µM (active), respectively.

`CNC1CN(c2ccc3c(=O)c(C(=O)O)cn(-c4nccs4)c3n2)CC1OC` (stereo not given): in assay [1], the Potency result is “inactive”. The figures for the activity change, negative = inhibition in assay [2] and in assay [3] were 16.1% [at 11.5 µM] (inactive) and 4.23% [at 11.5 µM] (inactive), respectively. Also, the Potency in assay [4] was 0.0836 µM (active); in assay [5] it was 0.0297 µM (active).

Consider `COc1cc2c(cc1OCCCN1CCCC1)N=C(N)C21CCC1`, for which the Potency entry in assay [1], in assay [3], in assay [4] and in assay [5] was “inactive” throughout. Further, in assay [2], the Potency is 23.9 µM (active).

As for `COC(=O)N1CCC(n2ncc3c(N4CCOCC4)nc(-c4ccc(NC(=O)NC5CC5)cc4)nc32)CC1`, the Potency result in assay [1] was “inactive”. In addition, the Potency in assay [2] was 16.9 µM (active); in assay [3], 3.38 µM (active); in assay [4] it was 0.0817 µM (active); in assay [5], 0.115 µM (active).
